Data as given in PubChem BioAssay (NCATS).
Results filed as inconclusive are left out. Entries that show only a call come without a potency. Calls of active or inactive are those of the source. The call rests on the fitted dose curve; in most records, active means well fitted inhibition curve with a large enough effect; inconclusive means small, poorly fitted or top-dose-only effect; inactive means flat fitted curve, though single readings scatter.

Legend:
[1] = molecular target: Voltage-gated inwardly rectifying potassium channel KCNH2 (Homo sapiens) (UniProt Q12809); test: qHTS Assay for Small Molecule Inhibitors of the Human hERG Channel Activity (AID 588834);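 further: lower thallium flux fluorescence means stronger hERG block; nearly all actives have a fitted effect of over 50% in size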; further: potency means the concentration at half of the fitted maximal effect
Procedure, shortened: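 Blockade is seen as reduced FluxOR thallium-flux fluorescence in U2OS cells expressing hERG from a BacMam construct, in Opti-MEM with 2% FCS. Concentration-response data fitted to the Hill equation for AC50.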

[2] = molecular target: Luciferin 4-monooxygenase (Photinus pyralis) (UniProt P08659); test: Biochemical firefly luciferase enzyme assay for NPC (AID 624030);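 further: purified P. pyralis luciferase at 10 nM with luciferin and ATP substrate; series mostly up to about 59 µM; nearly all actives have a fitted effect of over 70% in size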
Procedure, shortened: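 Direct inhibition of firefly luciferase enzyme (10 nM final, 50 mM Tris Acetate) assessed by luminescence within 5 minutes. Percent activity scaled between DMSO and PTC124 positive control, with concentration-effect curves classified by fit quality and response.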

Luciferin 4-monooxygenase (Photinus pyralis), sequence (P08659 whole entry, looked up): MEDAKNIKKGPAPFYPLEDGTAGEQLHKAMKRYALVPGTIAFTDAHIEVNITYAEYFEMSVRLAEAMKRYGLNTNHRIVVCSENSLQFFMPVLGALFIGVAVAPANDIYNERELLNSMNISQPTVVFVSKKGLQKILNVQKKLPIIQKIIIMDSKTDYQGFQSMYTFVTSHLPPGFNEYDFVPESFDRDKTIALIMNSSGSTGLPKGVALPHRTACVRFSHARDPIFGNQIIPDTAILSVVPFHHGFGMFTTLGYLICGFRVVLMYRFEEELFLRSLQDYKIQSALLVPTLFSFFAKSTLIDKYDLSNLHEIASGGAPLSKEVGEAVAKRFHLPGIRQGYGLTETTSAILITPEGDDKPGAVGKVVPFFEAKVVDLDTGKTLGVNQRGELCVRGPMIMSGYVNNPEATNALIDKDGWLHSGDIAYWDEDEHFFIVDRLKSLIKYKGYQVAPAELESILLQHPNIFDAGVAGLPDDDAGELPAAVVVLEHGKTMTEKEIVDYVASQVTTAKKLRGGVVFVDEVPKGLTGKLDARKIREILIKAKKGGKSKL
Voltage-gated inwardly rectifying potassium channel KCNH2 (Homo sapiens), sequence (Q12809 whole entry, looked up): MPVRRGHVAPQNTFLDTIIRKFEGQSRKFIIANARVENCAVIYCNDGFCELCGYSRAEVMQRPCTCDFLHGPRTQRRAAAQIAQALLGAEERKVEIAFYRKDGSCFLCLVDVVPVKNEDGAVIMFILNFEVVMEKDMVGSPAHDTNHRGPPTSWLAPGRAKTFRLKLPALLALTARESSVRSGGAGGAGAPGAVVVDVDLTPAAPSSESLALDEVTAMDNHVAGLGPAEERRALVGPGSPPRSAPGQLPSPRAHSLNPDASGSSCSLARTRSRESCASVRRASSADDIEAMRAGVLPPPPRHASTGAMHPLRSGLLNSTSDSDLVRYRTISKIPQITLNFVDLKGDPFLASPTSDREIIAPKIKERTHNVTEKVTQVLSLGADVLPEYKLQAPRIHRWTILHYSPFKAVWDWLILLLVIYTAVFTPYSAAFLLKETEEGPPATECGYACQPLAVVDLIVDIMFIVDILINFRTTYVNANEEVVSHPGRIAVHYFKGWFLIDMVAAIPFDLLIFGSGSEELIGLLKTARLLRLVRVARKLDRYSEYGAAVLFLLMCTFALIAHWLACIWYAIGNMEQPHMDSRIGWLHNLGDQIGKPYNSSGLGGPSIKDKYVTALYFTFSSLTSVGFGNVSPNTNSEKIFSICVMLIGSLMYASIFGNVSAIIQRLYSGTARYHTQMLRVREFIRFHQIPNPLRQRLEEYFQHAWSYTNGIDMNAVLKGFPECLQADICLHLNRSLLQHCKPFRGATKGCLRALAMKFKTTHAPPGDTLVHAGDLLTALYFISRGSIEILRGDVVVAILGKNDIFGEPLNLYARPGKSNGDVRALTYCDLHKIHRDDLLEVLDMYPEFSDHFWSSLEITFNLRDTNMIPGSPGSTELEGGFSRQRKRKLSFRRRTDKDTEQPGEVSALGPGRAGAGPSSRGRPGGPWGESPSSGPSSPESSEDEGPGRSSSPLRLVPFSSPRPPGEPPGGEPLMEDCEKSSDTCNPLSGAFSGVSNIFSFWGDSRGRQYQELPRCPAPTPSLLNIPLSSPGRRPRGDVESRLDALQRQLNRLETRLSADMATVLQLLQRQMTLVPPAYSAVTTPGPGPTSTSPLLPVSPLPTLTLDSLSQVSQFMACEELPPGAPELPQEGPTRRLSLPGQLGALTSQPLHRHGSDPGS

## NC1CCN(c2nc3c(cc2F)c(=O)c(C(=O)O)cn3-c2ccc(F)cc2F)C1 (stereo not given)
[1]
  Potency: inactive
[2]
  Potency: inactive

## Nc1ccc(S(=O)(=O)NCc2ccccc2)cc1
[1]
  Potency: inactive
[2]
  Potency: inactive

## CC(=O)Nc1ccc(S(=O)(=O)Nc2ccc([N+](=O)[O-])cc2)cc1
[1]
  Potency: inactive
[2]
  Potency: inactive

## CC(C)(C)NC[C@H](O)COc1nsnc1N1CCOCC1
[1]
  Potency: inactive
[2]
  Potency: inactive

## COC(=O)C(c1ccccc1Cl)N1CCc2sccc2C1 (stereo not given)
[1]
  Potency: inactive
[2]
  Potency: inactive

## CCNC(=O)NCc1cccc(Cl)c1
[1]
  Potency: inactive
[2]
  Potency: inactive

## CCN(CC)CCNC(=O)COc1ccc(OC)cc1
[1]
  Potency: inactive
[2]
  Potency: inactive

## O=C(O)CCNC(=O)c1ccccc1
[1]
  Potency: inactive
[2]
  Potency: inactive

## CCCN(CCc1cccs1)[C@H]1CCc2c(O)cccc2C1
[1]
  Potency: 1000 nM (active)
[2]
  Potency: inactive

## O=C(c1ccc(F)cc1)C1CCN(CCn2c(=S)[nH]c3ccccc3c2=O)CC1
[1]
  Potency: 251 nM (active)
[2]
  Potency: inactive
